Results as given in PubChem BioAssay (NCATS).
Where “and” joins values, the source holds several entries; their conditions need not be identical. Identical values can stand only once. Records with an inconclusive call do not appear. Calls of active or inactive are those of the source. Calls follow the shape of the dose curve; as a rule, active = well fitted curve in the direction sought with a large enough effect; inconclusive = small, poorly fitted or top-dose-only effect, or another doubt; inactive = no such curve, though single readings can be large; an effect the other way counts as inactive or inconclusive.

What was measured:
[1] = Viability qHTS for spleen associated tyrosine kinase inhibitor (SYKi) naive MV4-11 cells (AID 1963823); also: nearly all actives have a fitted effect of over 40% in size
Method in brief: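 Cells: MV4-11, SYK inhibitor naive, 500 per well. Treatment: library compounds, 72 hr, 37 C, 5% CO2. Read-out: CellTiter-Glo luminescence after 10 min RT.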

[2] = Viability qHTS for spleen associated tyrosine kinase inhibitor (SYKi) drug resistant MV4-11 cells (AID 1963824); also: nearly all actives have a fitted effect of over 35% in size
Method in brief: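 SYK-inhibitor-resistant MV4-11 AML cells were seeded at 500 per well onto compound and cultured 72 hours (37 °C, 5% CO2). CellTiter-Glo was then added, and after 10 min at room temperature, luminescence gave viability.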

[3] = Cellular viability qHTS for adrenocortical cancer (ACC) cell line SW-13 (AID 1963989); details: SW-13 ACC cells viability, CellTiter-Glo, 48 h; activity (max response): active compounds read low; also: nearly all actives have a fitted effect of over 65% in size;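 as to activity (max response): cells grown in serum-free medium with ITS supplement; % is scaled to controls: 0 for no effect and ±100 for the full control effect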
Method in brief: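 48 h treatment, SW-13 in ITS/DMEM serum-free; doses up to 46 uM; readout CellTiter-Glo luminescence; curve fit four-parameter logistic.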

[4] = Cellular viability qHTS for adrenocortical cancer (ACC) cell line NCI-H295R (AID 1963990); also: nearly all actives have a fitted effect of over 60% in size
Method in brief: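 Compound titrations (up to 46 uM final) are applied to NCI-H295R cultures for 48 h at 37C. Viable cell number is estimated by CellTiter-Glo signal, normalised to DMSO and doxorubicin controls.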
Potency is read from the fitted curve at half-maximal effect.

Clc1ccc(-c2nc3sccn3c2/C=N/OCc2ccc(Cl)c(Cl)c2)cc1
inactive: Potency [1] | Potency [2] | activity (max response) [3] 3.29% | Potency [4]

Cc1ccc(C(=O)Nc2ccc(CN3CCN(C)CC3)c(C(F)(F)F)c2)cc1C#Cc1cnc2[nH]ncc2c1
active: Potency [3] 1.78 µM | Potency [4] 5.01 µM
inactive: Potency [1] | Potency [2]

C=CC(=O)N1CC/C(=C\c2ccc(F)c([N+](=O)[O-])c2)C(=O)/C(=C/c2ccc(F)c([N+](=O)[O-])c2)C1
active: Potency [1] 0.0332 µM | Potency [2] 0.0332 µM | Potency [3] 0.794 µM | Potency [4] 0.316 µM

CCN1C(=O)CNc2ncc(-c3ccc(-c4ncn[nH]4)nc3C)nc21
active: Potency [1] 0.417 µM | Potency [2] 0.742 µM | Potency [3] 8.91 µM | Potency [4] 10 µM

CN(C)CCCSc1ccccc1NC(=O)/C=C/c1ccccc1
inactive: Potency [1] | Potency [2] | activity (max response) [3] 8.03% | Potency [4]

COc1ccc(CNC(=O)Nc2ncc([N+](=O)[O-])s2)cc1
active: Potency [1] 9.34 µM | Potency [2] 13 µM | Potency [3] 25.1 µM | Potency [4] 28.2 µM

CCc1cc(C(N)=O)ccc1-n1nc(C(C)C)c2c(-n3cnc(-c4cnn(C)c4)c3)ccnc21
active: Potency [1] 0.372 µM | Potency [2] 0.59 µM | Potency [3] 2.82 µM | Potency [4] 7.94 µM

FC(F)(F)c1ccc(Nc2nc(-c3c(C(F)(F)F)nc4ccccn34)cs2)cc1
active: Potency [1] 0.184 µM | Potency [2] 0.13 µM | Potency [3] 0.282 µM | Potency [4] 0.316 µM

COc1ccc(S(=O)(=O)N2CCc3cccc(-c4ccncc4)c32)cc1
active: Potency [1] 0.833 µM | Potency [2] 0.833 µM | Potency [3] 0.316 µM | Potency [4] 0.158 µM

Cc1onc(-c2c(Cl)cccc2Cl)c1C(=O)N[C@@H]1C(=O)N2[C@@H]1SC(C)(C)[C@@H]2C(=O)O
inactive: Potency [1] | Potency [2] | activity (max response) [3] 1.28% | Potency [4]

CCOCCOC(=O)/C=C/c1ccc(OC)cc1
inactive: Potency [1] | Potency [2] | activity (max response) [3] -3.52% | Potency [4]

CC1=C(/C=C/C(C)=C/C=C/C(C)=C/C(=O)O)C(C)(C)CCC1
active: Potency [1] 668 nM and 132 nM | Potency [2] 1.06 µM and 468 nM
inactive: activity (max response) [3] -7.6% and 3.95% | Potency [4]

CC(=O)Nc1ccc(OCCOCCOc2ccc(NC(C)=O)cc2)cc1
inactive: Potency [1] | Potency [2] | activity (max response) [3] -7.42% | Potency [4]

CC(C)N(CCCNC(=O)Nc1ccc(C(C)(C)C)cc1)C[C@H]1O[C@@H](n2cc(Br)c3c(N)ncnc32)[C@H](O)[C@@H]1O
active: Potency [1] 4.68 µM | Potency [2] 18.4 µM and 7.42 µM | Potency [3] 28.2 µM | Potency [4] 25.1 µM

CC(=O)c1ccc2c(c1)c1cc(C(C)=O)ccc1n2CCNC(C)C
active: Potency [1] 0.372 µM | Potency [2] 0.525 µM | Potency [3] 1.58 µM | Potency [4] 1.58 µM

CC1(C)S[C@H]2[C@H](NC(=O)[C@@H](N)c3ccc(O)cc3)C(=O)N2[C@H]1C(=O)O
inactive: Potency [1] | Potency [2] | activity (max response) [3] 7.49% | Potency [4]

CCN(CC)CCOC(=O)c1ccc(N)cc1
inactive: Potency [1] | Potency [2] | activity (max response) [3] 7.42% | Potency [4]

CCC(=O)NS(=O)(=O)c1ccc(-c2c(-c3ccccc3)noc2C)cc1
active: Potency [2] 8.2 µM
inactive: Potency [1] | activity (max response) [3] -1.9% | Potency [4]

C[N+]1(CC2COC(c3ccccc3)(C3CCCCC3)O2)CCCCC1 (stereo not drawn)
active: Potency [1] 13.3 µM | Potency [2] 11.9 µM
inactive: activity (max response) [3] -27.2% | Potency [4]

O=C(O)CCCC[C@@H]1SC[C@@H]2NC(=O)N[C@@H]21
inactive: Potency [1] | Potency [2] | activity (max response) [3] -0.523% | Potency [4]

Nc1ccc(S(=O)(=O)Nc2ccccn2)cc1
inactive: Potency [1] | Potency [2] | activity (max response) [3] 6.67% | Potency [4]

CC(C)(C)c1ccc(C(=O)CCCN2CCC(OC(c3ccccc3)c3ccccc3)CC2)cc1
active: Potency [1] 13.3 µM | Potency [2] 11.9 µM | Potency [3] 13 µM | Potency [4] 5.8 µM

O=C1CC2(CCCC2)CC(=O)N1CCNCC1COc2ccccc2O1 (stereo not drawn)
inactive: Potency [1] | Potency [2] | activity (max response) [3] 6.61% | Potency [4]

Cc1ccccc1OCC(O)CO (stereo not drawn)
inactive: Potency [1] | Potency [2] | activity (max response) [3] -4.04% | Potency [4]

CC(C)Cc1ccc([C@@H](C)C(=O)NS(C)(=O)=O)cc1
inactive: Potency [1] | Potency [2] | activity (max response) [3] 5.6% | Potency [4]

CCC(Cc1c(I)cc(I)c(N)c1I)C(=O)O (stereo not drawn)
inactive: Potency [1] | Potency [2] | activity (max response) [3] 1.75% | Potency [4]

C[C@H]1O[C@H](O[C@H]2[C@H](O)[C@@H](O)[C@@H](O[C@H]3[C@H](O)[C@@H](O)C(O)O[C@@H]3CO)O[C@@H]2CO)[C@H](O)[C@@H](O)[C@@H]1N[C@H]1C=C(CO)[C@@H](O)[C@H](O)[C@H]1O (stereo partly drawn)
inactive: Potency [1] | Potency [2] | activity (max response) [3] -4.82% | Potency [4]

CN(C)Cc1ccc(S(=O)(=O)n2ccc(/C=C/C(=O)NO)c2)cc1
active: Potency [1] 3.32 µM | Potency [2] 2.35 µM | Potency [3] 12.6 µM | Potency [4] 3.16 µM

CC(C)CCCC(C)CCCC(C)CCCCC(C)CCCC(C)CCCC(C)C (stereo not drawn)
inactive: Potency [1] | Potency [2] | activity (max response) [3] 6.76% | Potency [4]

Cc1c(NC(=O)c2cc(C(N)=O)nc3cc(F)ccc23)c(C(F)(F)F)nn1Cc1ccc(C(C)(C)C)cc1
active: Potency [1] 20.9 µM | Potency [2] 16.6 µM
inactive: activity (max response) [3] 8.86% | Potency [4]

C=C1[C@H](OC(=O)/C=C(\C)CC)C[C@@H](C(C)C)[C@@H]2[C@H]([C@@H](C)OC(C)=O)C(=O)C[C@@H]12
inactive: activity (max response) [3] 6.72% | Potency [4]
active: Potency [1] 14.8 µM | Potency [2] 13.2 µM

CC1c2cccc(O)c2C(O)=C2C(=O)C3(O)C(O)=C(C(N)=O)C(=O)C(N(C)C)C3C(O)C21 (stereo not drawn)
inactive: activity (max response) [3] 8.67% | Potency [4]
active: Potency [1] 20.9 µM | Potency [2] 11.8 µM

Cc1cc(O)cc2c1O[C@](C)(CCC[C@H](C)CCC[C@H](C)CCCC(C)C)CC2
inactive: Potency [1] | Potency [2] | activity (max response) [3] 7.62% | Potency [4]

COc1cc(OC)c2c(=O)[nH]c(-c3cc(C)c(OCCO)c(C)c3)nc2c1
active: Potency [1] 14.6 µM | Potency [2] 13 µM and 9.34 µM
inactive: activity (max response) [3] -6.15% | Potency [4]

C[C@]12C=CC(=O)C=C1[C@@H](F)C[C@@H]1[C@@H]2[C@@H](O)C[C@@]2(C)[C@H]1CC[C@]2(O)C(=O)CO
inactive: Potency [1] | Potency [2] | activity (max response) [3] 7.4% | Potency [4]

CN1C(=O)[C@@H](NC(=O)c2n[nH]c(Cc3ccccc3)n2)COc2ccccc21
inactive: Potency [1] | Potency [2] | activity (max response) [3] 8.85% | Potency [4]

CCCCCCCCCCCCCCCC[N+](C)(C)CCN(Cc1ccc(OC)cc1)c1ncccn1
active: Potency [1] 2.66 µM | Potency [2] 2.11 µM | Potency [3] 20.6 µM | Potency [4] 16.4 µM

O=C(O)/C=C(\CC(=O)O)C(=O)O
inactive: Potency [1] | Potency [2] | activity (max response) [3] 7.17% | Potency [4]

c1ccc(Cn2c(-c3ccc(OCC(C4CCNCC4)n4c(-c5ccccc5)nc5ccccc54)cc3)nc3ccccc32)cc1 (stereo not drawn)
active: Potency [1] 5.25 µM | Potency [2] 7.42 µM | Potency [3] 25.1 µM | Potency [4] 7.08 µM

Nc1ncnc(Nc2ccc(OCc3ccccc3)c(Cl)c2)c1/C=N/OCCN1CCOCC1
active: Potency [1] 8.33 µM | Potency [2] 7.42 µM | Potency [3] 17.8 µM | Potency [4] 15.8 µM

CCCCCCCCCCCCCCCC[n+]1ccccc1
active: Potency [1] 0.668 µM | Potency [2] 0.668 µM | Potency [3] 3.66 µM | Potency [4] 5.8 µM

CO/N=C(\C(=O)O)c1csc(NC(=O)CCl)n1
inactive: Potency [1] | Potency [2] | activity (max response) [3] 13% | Potency [4]

CC1=C2C[C@H]3[C@@H](CC[C@@H]4C[C@H](NS(C)(=O)=O)CC[C@@]43C)[C@@H]2CC[C@@]2(C1)O[C@@H]1C[C@H](C)CN[C@H]1[C@H]2C
active: Potency [1] 9.34 µM | Potency [2] 4.68 µM | Potency [3] 25.1 µM | Potency [4] 17.8 µM

CN1CCCN(C(=O)c2cccc(-c3ccc(/C=C4/C(=O)Nc5ccc(Cl)cc54)o3)c2)CC1
active: Potency [1] 0.417 µM | Potency [2] 0.662 µM | Potency [3] 25.1 µM | Potency [4] 4.47 µM

Cn1cncc1C(N)(c1ccc(Cl)cc1)c1ccc2c(c1)c(-c1cccc(Cl)c1)cc(=O)n2C (stereo not drawn)
active: Potency [1] 1.05 µM | Potency [2] 1.86 µM | Potency [3] 6.31 µM | Potency [4] 3.55 µM

COc1cc(OC)c(/C=C/S(=O)(=O)Cc2ccc(OC)c(NCC(=O)O)c2)c(OC)c1
active: Potency [1] 92 nM and 105 nM | Potency [2] 51.7 nM and 118 nM | Potency [3] 0.02 µM | Potency [4] 0.0224 µM

Oc1cc(O)c2c(c1)O[C@H](c1ccc(O)c(O)c1)[C@H](O)C2
inactive: Potency [1] | Potency [2] | activity (max response) [3] 11.2% | Potency [4]

C/C=C/C/C=C/CCC(=O)[C@H]1O[C@H]1C(N)=O
active: Potency [1] 8.33 µM | Potency [2] 6.61 µM | Potency [3] 25.1 µM | Potency [4] 20 µM

Cc1cccn2c(=O)c(-c3nnn[nH]3)cnc12
inactive: Potency [1] | Potency [2] | activity (max response) [3] -1.53% | Potency [4]

CCN(CC)CCc1nc(-c2ccccc2)no1
inactive: Potency [1] | Potency [2] | activity (max response) [3] -1.01% | Potency [4]

CCN[C@H]1CN(CCCOC)S(=O)(=O)c2sc(S(N)(=O)=O)cc21
inactive: Potency [1] | Potency [2] | activity (max response) [3] 7.66% | Potency [4]

C[C@H](CCC(=O)O)[C@H]1CC[C@H]2[C@@H]3[C@@H](O)C[C@@H]4C[C@H](O)CC[C@]4(C)[C@H]3CC[C@]12C
inactive: Potency [1] | Potency [2] | activity (max response) [3] -9.5% | Potency [4]
